Calls of active or inactive are those of the source. The calls were made as follows: active = hit-call score of the fitted dose curve at least 0.9, where 1 is the maximum; inactive = score below 0.9.
Tests used:
[1] = read-out: Interleukin-8 (IL8), CXCL8 (gene 3576); assay: BSK_CASM3C_IL8: BioMAP Diversity Plus: CASM3C Assay for Interleukin-8 (IL8) Biomarker Activity (AID 2283042); conditions: primary human coronary artery smooth muscle cells; actives raise or lower the signal;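 also: IL-8 protein level quantified by ELISA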
[2] = read-out: Human Leukocyte Antigen - DR isotype (HLADR), HLA-DRA (gene 3122); assay: BSK_CASM3C_HLADR: BioMAP Diversity Plus: CASM3C Assay for Human Leukocyte Antigen - DR isotype (HLADR) Biomarker Activity (AID 2283043); conditions: primary human coronary artery smooth muscle cells; actives raise or lower the signal;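 also: cell-surface HLA-DR protein level quantified by ELISA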
[3] = read-out: Macrophage colony-stimulating factor (MCSF), CSF1 (gene 1435); assay: BSK_CASM3C_MCSF: BioMAP Diversity Plus: CASM3C Assay for Macrophage colony-stimulating factor (MCSF) Biomarker Activity (AID 2283044); conditions: primary human coronary artery smooth muscle cells; actives raise or lower the signal;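 also: M-CSF protein amount quantified by ELISA after 24 h exposure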
[4] = read-out: Low-density lipoprotein receptor (LDLR), LDLR (gene 3949); assay: BSK_CASM3C_LDLR: BioMAP Diversity Plus: CASM3C Assay for Low-density lipoprotein receptor (LDLR) Biomarker Activity (AID 2283045); conditions: primary human coronary artery smooth muscle cells; actives raise or lower the signal;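 also: LDLR protein level on the cell surface quantified by ELISA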
[5] = read-out: Monocyte Chemoattractant Protein-1 (MCP1), CCL2 (gene 6347); assay: BSK_CASM3C_MCP1: BioMAP Diversity Plus: CASM3C Assay for Monocyte Chemoattractant Protein-1 (MCP1) Biomarker Activity (AID 2283046); conditions: primary human coronary artery smooth muscle cells; actives raise or lower the signal;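 also: MCP-1 level quantified by ELISA 24 h after dosing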
[6] = BSK_CASM3C_Proliferation: Cell Proliferation Assessment in the BioMAP Diversity Plus: CASM3C Assay (AID 2283047); conditions: primary human coronary artery smooth muscle cells;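 also: sulforhodamine B total protein stain as relative cell number at 560 nm; sub-confluent cells exposed 48 h before staining; fitted both ways against DMSO so gain or loss of cell number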
[7] = read-out: Monokine induced gamma interferon (MIG), CXCL9 (gene 4283); assay: BSK_CASM3C_MIG: BioMAP Diversity Plus: CASM3C Assay for Monokine induced gamma interferon (MIG) Biomarker Activity (AID 2283048); conditions: primary human coronary artery smooth muscle cells; actives raise or lower the signal;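 also: MIG protein level measured by ELISA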
[8] = read-out: serum amyloid A (SAA), SAA1 (gene 6288); assay: BSK_CASM3C_SAA: BioMAP Diversity Plus: CASM3C Assay for serum amyloid A (SAA) Biomarker Activity (AID 2283049); conditions: primary human coronary artery smooth muscle cells; actives raise or lower the signal;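 also: SAA protein level quantified by ELISA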
[9] = BSK_CASM3C_SRB: Viability Assessment in the BioMAP Diversity Plus: CASM3C Assay (AID 2283050); conditions: primary human coronary artery smooth muscle cells;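 also: total protein by SRB staining as cytotoxicity measure in parallel cultures; cells exposed to compound for 24 h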
[10] = read-out: Thrombomodulin, THBD (gene 7056); assay: BSK_CASM3C_Thrombomodulin: BioMAP Diversity Plus: CASM3C Assay for Thrombomodulin Biomarker Activity (AID 2283051); conditions: primary human coronary artery smooth muscle cells; actives raise or lower the signal;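 also: thrombomodulin protein level measured by ELISA 24 h after dosing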

Measured: AC50

CCCCCC(=O)O
inactive: all assays above

O=C(N[C@@H](Cc1ccccc1)[C@@H](O)C(=O)N1C[C@@H](O)[C@@H](O)C1)c1cc2cc(Cl)ccc2[nH]1
inactive: all assays above

CCCCCCCCCCCC(=O)OC
inactive: all assays above

Nc1ccccc1N
inactive: all assays above

CCc1c(C(=O)NN2CCCCC2)nn(-c2ccc(Cl)cc2Cl)c1-c1ccc(Br)cc1
active: [2] 29.9 µM | [5] 33.8 µM | [6] 20.2 µM | [9] 16.8 µM
inactive: all other assays above

CC(=O)Oc1ccccc1C(=O)O
inactive: all assays above

O=C(O)CCCCC(=O)O
inactive: all assays above

CC1(C)NC(=O)NC1=O
inactive: all assays above

CCCCCCCCCCCCCCCC
inactive: all assays above

CCCCCCCCCCCCCO
active: [3] 34.5 µM | [5] 33.3 µM | [6] 34.2 µM | [9] 34.4 µM | [10] 20.6 µM
inactive: [1] | [2] | [4] | [7] | [8]

Nc1nc(N)c2nc(CNc3ccc(C(=O)N[C@@H](CCC(=O)O)C(=O)O)cc3)cnc2n1
inactive: all assays above

COc1cc(C=O)ccc1O
inactive: all assays above

c1cc(-c2ccncc2)ccn1
inactive: all assays above

CCCCCCCC=O
inactive: all assays above

COCCOCCOC
inactive: all assays above

Cc1c(C(=O)O)c(O)cc2c1C(=O)c1c(O)c([C@@H]3O[C@H](CO)[C@@H](O)[C@H](O)[C@H]3O)c(O)c(O)c1C2=O
inactive: all assays above

CCCCCCCCCCO
inactive: all assays above

CCCCC(CC)COC(=O)CC(C(=O)OCC(CC)CCCC)S(=O)(=O)O (stereo not given)
inactive: all assays above

Cc1nc(C)nc(N2C[C@@H](C)N(c3ccnc([C@@H](C)O)n3)[C@@H](C)C2)n1
inactive: all assays above

O=C(O)Cc1ccccc1Nc1c(Cl)cccc1Cl
inactive: all assays above

COc1ccc(S(=O)(=O)N2C(=O)[C@@](c3ccccc3OC)(N3C[C@H](O)C[C@H]3C(=O)N(C)C)c3cc(Cl)ccc32)c(OC)c1
inactive: all assays above

Nc1ccc(S(=O)(=O)c2ccc(N)cc2)cc1
inactive: all assays above

COc1ccc2c(c1)c(CC(=O)O)c(C)n2C(=O)c1ccc(Cl)cc1
inactive: all assays above

CNCc1cc(F)ccc1Oc1ccc(Cl)c(Cl)c1
active: [4] 13.8 µM | [6] 22 µM
inactive: all other assays above

CC1(C)CC(N=C=O)CC(C)(CN=C=O)C1 (stereo not given)
active: [4] 6.43 µM
inactive: all other assays above

NCCO
active: [10] 0.937 µM
inactive: all other assays above

Cc1cc(NC(=O)C(=O)O)cc(C)c1Oc1ccc(O)c2c1CCC2
inactive: all assays above

Cc1ccc(Cl)cc1
inactive: all assays above

Cc1ccc(C)c(C)c1
inactive: all assays above

Reference: PubChem BioAssay (EPA / NIEHS)
